Laboratory results published in PubChem BioAssay (EPA / NIEHS).
The source made the active and inactive calls. The calls were made as follows: active = hit-call score of the fitted dose curve at least 0.9, where 1 is the maximum; inactive = score below 0.9.

Columns and labels:
[1] = target: Transcription factor E2F1 (Homo sapiens) (UniProt Q01094); assay: ATG_E2F_CIS: Attagene CIS-FACTORIAL HepG2 Assay for human E2F Transcription Factor 1 (AID 2282935); settings: HepG2 Attagene cis-reporter, E2F reporter RNA transcripts; actives raise or lower the signal
Outline: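 Cis-element reporter mRNA induction in transiently transfected HepG2, 24 h exposure. Activity fitted in both directions relative to DMSO negative control.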

[2] = ATG_E_Box_CIS: Attagene CIS-FACTORIAL HepG2 Assay for human Enhancer Box (E-box) (AID 2282936); settings: HepG2 E-box cis-reporter transcription, actives raise or lower the signal
Outline: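 Cells: HepG2 (human liver), transient MRTU transfection. Exposure 24 h. RNA → oligo(dT) RT → PCR → 6-FAM label → HpaI → CE. Activity fitted both directions relative to DMSO.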

[3] = ATG_M_61_CIS: Attagene CIS-FACTORIAL HepG2 Assay for M61 Transcription Factor (Internal Marker) (AID 2282937); settings: HepG2 Attagene CIS-FACTORIAL M61 internal marker reporter; actives raise or lower the signal
Outline: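 Readout: fluorescent reporter mRNA fragments resolved by capillary electrophoresis after RT-PCR. Transiently transfected human HepG2 cells carried MRTU constructs reporting endogenous TF activity; 24 h chemical exposure; gain or loss of signal fitted relative to DMSO.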

[4] = ATG_EGR_CIS: Attagene CIS-FACTORIAL HepG2 Assay for human Early Growth Response 1 (EGR1) (AID 2282938); settings: HepG2 Attagene CIS-FACTORIAL EGR reporter mRNA; actives raise or lower the signal
Outline: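 Read-out: fluorescent reporter-mRNA fragments resolved by capillary electrophoresis after RT-PCR, 24 h post-dose in transiently transfected HepG2. Endogenous transcription-factor activity reported via cis-element-regulated reporter units; gain or loss fitted relative to DMSO.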

[5] = ATG_M_19_CIS: Attagene CIS-FACTORIAL HepG2 Assay for M19 Transcription Factor (Internal Marker) (AID 2282939); settings: HepG2 Attagene CIS-FACTORIAL M19 internal marker reporter; actives raise or lower the signal
Outline: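 HepG2 cells transiently transfected with cis-regulated multiplexed reporter units, dosed 24 h. Reporter mRNA quantified by RT-PCR and capillary electrophoresis; internal background marker fitted bidirectionally versus DMSO.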

[6] = ATG_Ets_CIS: Attagene CIS-FACTORIAL HepG2 Assay for human Erythroblast Transformation Specific (ETS) (AID 2282941); settings: HepG2 ETS cis-reporter transcription, actives raise or lower the signal
Outline: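 HepG2 cells transiently transfected with cis-promoter reporter transcription units were dosed for 24 h; reporter mRNA was measured by RT-PCR, 6-FAM primer extension, HpaI digestion and capillary electrophoresis, with bidirectional fitting against DMSO baseline.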

[7] = ATG_FoxO_CIS: Attagene CIS-FACTORIAL HepG2 Assay for human Forkhead box O (FoxO) (AID 2282943); settings: HepG2 Attagene cis-reporter, FoxO element, mRNA; actives raise or lower the signal
Outline: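 Endogenous transcription factor activity read from multiplexed cis-promoter reporter transcripts in transiently transfected HepG2, 24 h after dosing. Reporter RNA measured via RT-PCR plus capillary electrophoresis of FAM-labeled products; gain or loss relative to DMSO.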

[8] = ATG_GATA_CIS: Attagene CIS-FACTORIAL HepG2 Assay for human GATA Binding Protein (AID 2282944); settings: HepG2 GATA cis-element reporter, Attagene multiplex mRNA; actives raise or lower the signal
Outline: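 HepG2 cells transiently transfected with multiplexed cis-element reporter units measure endogenous GATA activity; after 24 h compound exposure, reporter mRNA quantified by RT-PCR and capillary electrophoresis. Changes fitted in both directions vs DMSO.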

[9] = ATG_GLI_CIS: Attagene CIS-FACTORIAL HepG2 Assay for human Zinc Finger Protein GLI1 (AID 2282945); settings: HepG2, Attagene cis-factorial reporter mRNA, GLI element; actives raise or lower the signal
Outline: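 Bidirectional curve fits relative to DMSO, using reporter mRNA levels from RT-PCR plus capillary electrophoresis. Cells were HepG2 transiently carrying cis-regulated reporter constructs, harvested 24 h after dosing.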

[10] = ATG_GRE_CIS: Attagene CIS-FACTORIAL HepG2 Assay for human Glucocorticoid Response Elements (GRE) (AID 2282947); settings: HepG2 GRE cis-reporter, Attagene multiplex mRNA; actives raise or lower the signal
Outline: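 Transient MRTU transfection of human HepG2 liver cells; cis-regulated reporters report endogenous factors. 24 h dosing → RNA isolation → RT-PCR → 6-FAM primer extension → HpaI cut → CE fragment analysis. Bidirectional fit, DMSO negative control.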

[11] = ATG_ISRE_CIS: Attagene CIS-FACTORIAL HepG2 Assay for human Interferon Regulatory Factor 1 (IRF1) binding to an Interferon-Stimulated Response Element (ISRE) (AID 2282948); settings: HepG2 ISRE cis-reporter (Attagene), mRNA transcription readout; actives raise or lower the signal
Outline: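 HepG2 cells transiently transfected with multiplexed cis-promoter reporter units; after 24 h compound exposure, reporter mRNA quantified by RT-PCR, FAM labelling, HpaI digestion and capillary electrophoresis. Bidirectional fit versus DMSO baseline.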

[12] = ATG_M_32_CIS: Attagene CIS-FACTORIAL HepG2 Assay for M32 Transcription Factor (Internal Marker) (AID 2282949); settings: HepG2 Attagene cis-factorial M32 reporter, mRNA; actives raise or lower the signal;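 also: background control marker of the multiplexed CIS panel rather than a real target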
Outline: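 Fluorescent capillary electrophoresis peaks of HpaI-digested, FAM-labelled RT-PCR reporter products give the signal. Source: transiently transfected human liver HepG2 cells, 24 h after chemical dosing; bidirectional fitting against DMSO.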

[13] = ATG_M_06_CIS: Attagene CIS-FACTORIAL HepG2 Assay for M06 Transcription Factor (Internal Marker) (AID 2282950); settings: HepG2 Attagene CIS-FACTORIAL M06 internal marker reporter; actives raise or lower the signal
Outline: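 Internal background marker within multiplexed cis-reporter HepG2 system. Cells transiently transfected, dosed 24 h; reporter mRNA measured by RT-PCR, HpaI digestion and capillary electrophoresis. Bidirectional fit relative to DMSO.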

[14] = target: Hepatocyte nuclear factor 6 (Homo sapiens) (UniProt Q9UBC0); assay: ATG_HNF6_CIS: Attagene CIS-FACTORIAL HepG2 Assay for human Hepatocyte Nuclear Factor 6 (HNF6) (AID 2282952); settings: HepG2 Attagene cis-factorial HNF6 reporter transcription; actives raise or lower the signal
Outline: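 HepG2, transient MRTU transfection (cis promoters); 24 h chemical exposure; total RNA → oligo(dT) RT → PCR → 6-FAM labelling → HpaI cut → CE; bidirectional fit vs DMSO.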

[15] = target: Heat shock factor protein 1 (Homo sapiens) (UniProt Q00613); assay: ATG_HSE_CIS: Attagene CIS-FACTORIAL HepG2 Assay for human Heat Shock Transcription Factor 1 (HSE) (AID 2282953); settings: HepG2 HSE cis-reporter, Attagene RNA transcription; actives raise or lower the signal
Outline: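 HepG2 cells transfected with cis-promoter reporter units sensing endogenous transcription factor activity; reporter mRNA quantified 24 h post-dose by RT-PCR and capillary electrophoresis of 6-FAM-labelled products. Bidirectional fitting against DMSO.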

[16] = target: Hepatocyte nuclear factor 3-beta (Homo sapiens) (UniProt Q9Y261); assay: ATG_FoxA2_CIS: Attagene CIS-FACTORIAL HepG2 Assay for human Forkhead box A2 (FOXA2) (AID 2282942); settings: HepG2 cis-reporter transcription factor activity, 24 h; actives raise or lower the signal
Outline: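 Readout: fluorescent reporter transcripts resolved by capillary electrophoresis after RT-PCR. Transiently transfected HepG2, 24 h compound exposure, endogenous TF activity at cis promoter elements. Gain or loss of signal fitted relative to DMSO.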

[17] = ATG_MRE_CIS: Attagene CIS-FACTORIAL HepG2 Assay for human Metal Responsive Element (MRE) (AID 2282954); settings: HepG2 MRE cis-reporter transcription, Attagene multiplex; actives raise or lower the signal
Outline: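 Transient MRTU transfection of HepG2 (FuGene 6); 24 h dosing; total RNA → oligo(dT) RT, PCR, 6-FAM primer extension, HpaI cut, CE. Bidirectional fit vs DMSO.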

[18] = target: Hypoxia-inducible factor 1-alpha (Homo sapiens) (UniProt Q16665); assay: ATG_HIF1a_CIS: Attagene CIS-FACTORIAL HepG2 Assay for human Hypoxia Inducible Factor 1 (HIF1A) (AID 2282951); settings: HepG2 Attagene cis-factorial HIF1a reporter transcription; actives raise or lower the signal
Outline: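 RT-PCR/capillary electrophoresis fluorescence readout of reporter transcripts from endogenous-TF-driven cis elements in transfected HepG2 cells, 24 h exposure; activity fitted in both directions against DMSO controls.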

[19] = ATG_ERE_CIS: Attagene CIS-FACTORIAL HepG2 Assay for Estrogen Response Element (ERE) (AID 2282940); settings: HepG2 ERE cis-reporter, Attagene RNA transcript; actives raise or lower the signal
Outline: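 HepG2 cells transiently transfected with multiplexed cis-element reporter units, measuring endogenous transcription factor activity; ERE reporter mRNA quantified after 24 h exposure by RT-PCR, fluorescent labelling, HpaI digestion and capillary electrophoresis. Bidirectional change versus DMSO.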

Measured: outcome

Chain of Transcription factor E2F1 (Homo sapiens) (Q01094 whole entry, looked up): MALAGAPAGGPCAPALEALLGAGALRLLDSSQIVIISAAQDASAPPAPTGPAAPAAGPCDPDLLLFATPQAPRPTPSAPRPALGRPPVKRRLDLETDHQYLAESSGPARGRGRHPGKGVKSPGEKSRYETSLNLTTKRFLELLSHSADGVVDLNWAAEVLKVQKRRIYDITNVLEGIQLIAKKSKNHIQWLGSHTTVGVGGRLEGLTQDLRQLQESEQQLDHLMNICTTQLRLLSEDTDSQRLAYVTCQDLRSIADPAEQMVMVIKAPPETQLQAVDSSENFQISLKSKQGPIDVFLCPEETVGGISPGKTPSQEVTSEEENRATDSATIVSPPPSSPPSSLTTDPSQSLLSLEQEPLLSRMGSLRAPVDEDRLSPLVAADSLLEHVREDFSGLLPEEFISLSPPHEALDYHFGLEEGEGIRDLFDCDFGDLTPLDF
Chain of Hepatocyte nuclear factor 3-beta (Homo sapiens) (Q9Y261 whole entry, looked up): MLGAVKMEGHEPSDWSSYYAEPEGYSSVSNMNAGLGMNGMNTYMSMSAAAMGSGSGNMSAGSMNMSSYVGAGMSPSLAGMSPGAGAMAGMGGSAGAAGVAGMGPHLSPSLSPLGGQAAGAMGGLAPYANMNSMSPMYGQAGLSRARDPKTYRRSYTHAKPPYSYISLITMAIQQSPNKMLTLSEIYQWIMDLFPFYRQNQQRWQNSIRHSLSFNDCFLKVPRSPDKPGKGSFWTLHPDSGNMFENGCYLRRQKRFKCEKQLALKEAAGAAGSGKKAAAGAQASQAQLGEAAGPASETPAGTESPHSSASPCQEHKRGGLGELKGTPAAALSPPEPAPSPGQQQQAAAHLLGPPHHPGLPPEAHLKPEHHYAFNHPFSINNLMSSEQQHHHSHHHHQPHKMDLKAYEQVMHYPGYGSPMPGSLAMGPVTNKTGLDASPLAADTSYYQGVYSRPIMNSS
Chain of Heat shock factor protein 1 (Homo sapiens) (Q00613 whole entry, looked up): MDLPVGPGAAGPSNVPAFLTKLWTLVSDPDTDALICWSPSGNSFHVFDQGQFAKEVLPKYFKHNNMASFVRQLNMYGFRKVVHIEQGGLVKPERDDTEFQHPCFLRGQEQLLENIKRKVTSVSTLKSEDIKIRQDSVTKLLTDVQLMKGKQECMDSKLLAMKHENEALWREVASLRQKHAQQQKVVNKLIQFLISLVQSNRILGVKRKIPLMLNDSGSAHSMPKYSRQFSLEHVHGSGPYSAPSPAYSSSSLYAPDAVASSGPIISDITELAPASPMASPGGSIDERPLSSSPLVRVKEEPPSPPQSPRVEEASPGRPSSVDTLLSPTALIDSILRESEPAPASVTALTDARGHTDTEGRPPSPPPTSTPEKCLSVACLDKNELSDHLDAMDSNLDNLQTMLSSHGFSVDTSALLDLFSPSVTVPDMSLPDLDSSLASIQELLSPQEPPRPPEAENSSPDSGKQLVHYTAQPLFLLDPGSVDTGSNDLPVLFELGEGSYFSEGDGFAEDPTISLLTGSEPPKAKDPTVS
Chain of Hypoxia-inducible factor 1-alpha (Homo sapiens) (Q16665 whole entry, looked up): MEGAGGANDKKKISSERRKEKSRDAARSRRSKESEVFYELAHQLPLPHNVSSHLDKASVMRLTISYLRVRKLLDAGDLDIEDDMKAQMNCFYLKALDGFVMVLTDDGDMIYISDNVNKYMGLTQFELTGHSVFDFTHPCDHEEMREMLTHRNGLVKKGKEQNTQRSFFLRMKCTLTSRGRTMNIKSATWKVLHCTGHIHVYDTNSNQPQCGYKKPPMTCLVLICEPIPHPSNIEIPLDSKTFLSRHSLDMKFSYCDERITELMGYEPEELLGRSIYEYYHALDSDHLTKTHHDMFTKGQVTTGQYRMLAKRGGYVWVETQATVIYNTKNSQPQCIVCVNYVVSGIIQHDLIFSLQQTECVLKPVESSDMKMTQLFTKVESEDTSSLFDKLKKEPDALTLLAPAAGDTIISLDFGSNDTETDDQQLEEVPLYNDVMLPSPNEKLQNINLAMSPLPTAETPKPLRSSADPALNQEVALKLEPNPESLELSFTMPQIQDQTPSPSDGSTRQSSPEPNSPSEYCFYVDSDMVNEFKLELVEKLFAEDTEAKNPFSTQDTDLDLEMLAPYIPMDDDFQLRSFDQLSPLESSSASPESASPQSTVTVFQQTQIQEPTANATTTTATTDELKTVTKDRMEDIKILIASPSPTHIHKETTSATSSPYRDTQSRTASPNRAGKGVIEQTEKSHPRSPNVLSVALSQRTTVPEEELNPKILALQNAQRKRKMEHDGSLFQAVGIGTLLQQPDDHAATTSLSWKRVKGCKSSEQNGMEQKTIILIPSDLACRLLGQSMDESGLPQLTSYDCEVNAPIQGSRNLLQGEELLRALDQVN
Chain of Hepatocyte nuclear factor 6 (Homo sapiens) (Q9UBC0 whole entry, looked up): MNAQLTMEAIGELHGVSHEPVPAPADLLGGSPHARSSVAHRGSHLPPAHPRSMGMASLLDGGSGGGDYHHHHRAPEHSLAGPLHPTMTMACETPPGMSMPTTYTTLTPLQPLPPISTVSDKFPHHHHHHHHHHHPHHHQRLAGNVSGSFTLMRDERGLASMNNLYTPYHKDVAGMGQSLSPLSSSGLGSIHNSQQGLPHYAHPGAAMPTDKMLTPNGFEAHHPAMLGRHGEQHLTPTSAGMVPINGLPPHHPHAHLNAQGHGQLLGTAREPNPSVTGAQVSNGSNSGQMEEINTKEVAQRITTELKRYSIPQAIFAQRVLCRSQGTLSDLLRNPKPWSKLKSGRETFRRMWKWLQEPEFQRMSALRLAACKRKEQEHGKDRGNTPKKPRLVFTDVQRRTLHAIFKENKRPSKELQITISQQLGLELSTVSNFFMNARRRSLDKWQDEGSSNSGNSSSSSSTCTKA

CC1=CC(O)CC(C)(C)C1 (stereo unspecified)
inactive: [1] | [2] | [3] | [4] | [5] | [6] | [7] | [8] | [9] | [10] | [11] | [12] | [13] | [14] | [15]

CCCCCCCCCCCCN1CCOCC1
inactive: [1] | [2] | [3] | [4] | [5] | [6] | [16] | [7] | [9] | [10] | [11] | [12] | [13] | [15] | [17]

CCCCCC#CC(=O)OC
inactive: [1] | [2] | [3] | [4] | [5] | [6] | [16] | [7] | [8] | [9] | [11] | [12] | [13] | [18] | [14] | [15] | [17]

CCCCCCC(C)O (stereo unspecified)
inactive: [1] | [2] | [3] | [4] | [5] | [6] | [16] | [7] | [8] | [9] | [10] | [11] | [12] | [13] | [18] | [14] | [15] | [17]

CCCCCCCCCCCCOCCOS(=O)(=O)O
inactive: [1] | [2] | [3] | [4] | [5] | [16] | [7] | [8] | [9] | [11] | [12] | [13] | [18] | [14] | [17]

NS(=O)(=O)c1cc(C(=O)O)c(NCc2ccco2)cc1Cl
inactive: [1] | [2] | [3] | [4] | [5] | [6] | [7] | [8] | [9] | [11] | [12] | [13] | [18] | [15] | [17]

O=C(O)c1ccccc1O
inactive: [1] | [2] | [3] | [4] | [5] | [6] | [7] | [8] | [9] | [11] | [12] | [18] | [14]

CCC(=O)OCC=Cc1ccccc1
inactive: [1] | [2] | [3] | [4] | [5] | [6] | [16] | [7] | [8] | [9] | [10] | [11] | [18] | [14] | [15] | [17]

CCC(C)(C)C1CCC(OC)CC1 (stereo unspecified)
inactive: [1] | [2] | [4] | [5] | [19] | [6] | [16] | [7] | [8] | [9] | [11] | [18] | [14] | [15] | [17]

CC1=CCC(C(C)(C)O)CC1 (stereo unspecified)
inactive: [1] | [2] | [4] | [5] | [19] | [6] | [16] | [7] | [8] | [9] | [11] | [12] | [13] | [18] | [14] | [15] | [17]
